Results reported in PubChem BioAssay (NCI).
Compounds without any hit were thinned out: in the full panel of roughly 79,000, 15% have a hit. Values without a mark were called inactive. Activity calls are given as the source filed them. No stated cut-off is given here; in the data, active means growth inhibition above about 70%; inactive means the rest. Where a SMILES comes first, the peptide text is derived from it. The star is where a group is joined. ONp = O=[N+]([O-])c1ccc(O*)cc1; Tos = Cc1ccc(S(=O)(=O)*)cc1

Legend:
[1] = NCI Yeast Anticancer Drug Screen. Data for the rad50 strain (AID 155);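 further: 0% = growth of vehicle-only cultures of the same strain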; settings: S. cerevisiae rad50 strain growth inhibition; at 50.0 µM; active compounds read high
How it was run: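 A DNA repair-deficient yeast mutant serves as the test organism; compound-induced growth inhibition is calculated against vehicle-treated cells.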

[2] = NCI Yeast Anticancer Drug Screen. Data for the mec2-1 strain (AID 157); settings: S. cerevisiae mec2-1 strain, at 50.0 µM, active compounds read high
How it was run: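 Compounds were applied to mec2-1 yeast cells. Their growth was then compared with that of vehicle-treated cultures to give growth inhibition.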

[3] = NCI Yeast Anticancer Drug Screen. Data for the sgs1 mgt1 strain (AID 161);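 further: 0% = growth of cultures given vehicle only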; settings: S. cerevisiae sgs1 mgt1 strain, at 50.0 µM, active compounds read high
How it was run: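 This yeast growth screen uses a strain with defined DNA-repair lesions; compound-treated growth is compared with vehicle-treated growth.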

[4] = NCI Yeast Anticancer Drug Screen. Data for the cln2 rad14 strain (AID 165);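 further: 0% = growth equal to vehicle treated cultures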; settings: S. cerevisiae cln2 rad14 strain, at 50.0 µM, active compounds read high
How it was run: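 Strain: cln2 rad14 yeast, altered in cell cycle control and DNA damage repair. Read-out: growth inhibition vs vehicle.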

[5] = NCI Yeast Anticancer Drug Screen. Data for the bub3 strain (AID 167); settings: S. cerevisiae bub3 mutant strain, at 50.0 µM, active compounds read high
How it was run: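 Inhibition values come from growth of compound-treated mutant yeast normalised to vehicle-treated controls.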

[6] = NCI Yeast Anticancer Drug Screen. Data for the mlh1 rad18 strain (AID 175); settings: S. cerevisiae mlh1 rad18 strain growth inhibition; at 50.0 µM; active compounds read high
How it was run: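 A repair-deficient yeast strain is exposed to test compound, and growth is scored relative to vehicle-treated controls.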

SMILES | growth inhibition [1] | growth inhibition [2] | growth inhibition [3] | growth inhibition [4] | growth inhibition [5] | growth inhibition [6]
CCOC(=C\C=C\C1=[N+](C)c2ccccc2C1(C)C)/C=C/C=C1/N(C)c2ccccc2C1(C)C | 17.6% | 87.6% (active) | 34.2% | 82.5% (active) | 81.8% (active) | 27.6%
O=C(Nc1cccc2ccccc12)c1ccco1 | 14.8% | 16.5% | 8.6% | 3.8% | 1.65% | 7.9%
CC(Oc1ccc2cc(C(=O)c3ccccc3)c(=O)oc2c1)C(=O)O (stereo not given) | -4.25% | 3.75% | 19.2% | 32.9% | -0.1% | 44.9%
CC(C)(CO)NO | -13.7% | -6.9% | 3.05% | -0.4% | -14.3% | -5.7%
C=C(Cl)CSC(C)(C)C | -9.4% | 5.8% | -6.7% | -19.6% | -18.2% | -8.5%
CN(C)Cc1[nH]c(=O)[nH]c(=O)c1O | -9.05% | -8.75% | -11.9% | -38.8% | -21.5% | -45.3%
NC(=O)N/N=C1\CCc2ccccc2C1 | 12.8% | -12.3% | -25.8% | 22.4% | -42.3% | -2.8%
CC(C)(C)OC(=O)C1CCC/C1=N/Nc1ccc([N+](=O)[O-])cc1[N+](=O)[O-] (stereo not given) | -38.3% | -46% | 10.3% | 24.2% | 20.7% | -11.6%
Cc1cc(C)c(C(=O)/C(O)=C/c2ccccc2)c(C)c1 | -13.7% | -7.7% | 1.2% | 9.95% | -45.5% | -14.2%
O=C(O)Cc1cc(Cl)ccc1Cl | -4% | 8.85% | 8.7% | -2.55% | -1.2% | -9.05%
O/N=C1\CCCC\C1=N/O | 6.55% | -9.8% | -8.35% | -3.1% | 8.95% | -4.25%
CCOc1nc(=O)n(CC(=O)c2ccc(Cl)s2)cc1F | 4.55% | 17.4% | -0.8% | -7.8% | 21.6% | 19.6%
CC(O)C(NC(=O)Nc1ncnc2nc[nH]c12)C(=O)O (stereo not given) | 8.8% | 4.3% | -2% | 7.75% | -14.2% | 16.9%
O=[N+]([O-])c1ccc(NC(CO)C(O)C(O)C(O)CO)c([N+](=O)[O-])c1 (stereo not given) | 12.3% | -4.85% | -0.85% | -6.45% | 3.2% | -7.4%
Cc1cc(C23OC4COC(C)(C)OC4C2OC(C)(C)O3)nc2ccccc12 (stereo not given) | -1.35% | 13.6% | 18.6% | -22.1% | 13.1% | 23.6%
Cc1cc(CO)c(O)c(CN(CC(=O)O)CC(=O)O)c1 | 20.2% | -14.9% | 5.9% | -1.4% | 21.6% | -0.7%
N#Cc1c(-c2ccc(Cl)cc2)cn2c1[nH]c(=O)c1c3c(sc12)CCCC3 | 13.2% | 10.2% | 0.15% | -6.8% | -4.25% | 1.35%
O=C(Cc1ccccc1)NN1C(=O)/C(=C\c2ccc(O)cc2)SC1=Nc1ccccc1 | 5.5% | -1.05% | 28.9% | 4.4% | -9.75% | 19.9%
ClC(Cl)=C(Cl)C(Cl)(Cl)Cl | -23.8% | 20.9% | 0.95% | -16.5% | -5.65% | 5.4%
CC1=Nc2ccc(C)cc2N=C(C)C1 | 11.4% | 4.1% | 7.2% | -29.4% | 22.4% | -1.6%

SMILES | growth inhibition [1] | growth inhibition [2] | growth inhibition [3] | growth inhibition [4] | growth inhibition [5] | growth inhibition [6]
Cc1cccc(C(=O)O)c1N | 9.7% | -5.25% | -10.6% | 9.95% | -33.6% | 13.4%
CCCCCCCCCCCCCCCCc1c(C)nc(N(C)C)oc1=O | 18.8% | 23% | -4.4% | 8.2% | 21.1% | 2.25%
Cc1cc(=O)oc2nc(-c3ccccc3)[nH]c(=O)c12 | 0.3% | -10.2% | 3.2% | -5.4% | -7.15% | 18.3%
CC(C)(C)OC(=O)NCCNC(=O)OCc1ccccc1 | 4.25% | -12.2% | -16.7% | 4.45% | -3.5% | -0.25%
Cc1ccc(S(=O)(=O)NCC(=O)NCC(=O)Oc2ccc([N+](=O)[O-])cc2)cc1 (Tos-Gly-Gly-ONp) | 52.7% | 13% | 42.2% | 18.8% | 2% | 16%
O=C1CNC(=O)N1 | -38.1% | 23.8% | 2% | -11.7% | 3.85% | -38.2%
COC1OC(COC(=O)c2ccccc2)C(OC(=O)c2ccccc2)C1NC(C)=O (stereo not given) | 14.1% | 18.7% | 12.7% | 62.1% | 39.1% | 28.4%
C1CCSCCCCCSCCCCCSCCCCCSCC1 | 25.2% | -7.55% | -4.2% | -3.15% | 4.35% | -8.7%
CSc1nc(-c2ccc(Cl)cc2)c(C#N)c(=O)n1C1OC(COC(C)=O)C(OC(C)=O)C(OC(C)=O)C1OC(C)=O (stereo not given) | -0.55% | -5.75% | 16.6% | 21.2% | -36% | 23.2%
COc1cc2c(cc1OC)-c1c(C)c3ccc(OC)c(NCCO)c3c[n+]1CC2 | -43.2% | -10% | -29.7% | -17% | -0.4% | -8.3%
C#CC(C)OC(=O)Nc1ccccc1 (stereo not given) | 28.6% | -22.2% | 3.4% | -3.95% | -7.65% | -8.3%
N#Cc1c(N)nc([Se]CC(=O)c2ccc(Cl)cc2)c(C#N)c1-c1ccco1 | -7.45% | -3.45% | 2.3% | 9.4% | 4.1% | 10.9%
[Cl][Ce]([Cl])[Cl] | 28.1% | 14.2% | 24.9% | 16.4% | 24.1% | 15.6%
O=C(O)c1c2ccccc2nc2c1sc1ccccc12 | -17.9% | -8% | -3.05% | -63.6% | -1.45% | -7.85%
C=CC1CCC[N+]1(CC(=O)OCC)Cc1ccccc1 (stereo not given) | -15.2% | -13.9% | -25.2% | 3.7% | -2.15% | -10.8%
N#CC(CN1CCCCC1)c1ccccc1 (stereo not given) | 5.4% | 1.55% | 5.2% | -41.4% | -8.75% | 0.8%
C(=N\c1nnc2ccccn12)/c1ccccc1 | 0.2% | -6.8% | -21.7% | -9.6% | -13.7% | -28.3%
CC1(C)C2CCC(=O)C1C(OCc1ccccc1)C2 (stereo not given) | -22.1% | 15.7% | -21.1% | -0.85% | -11.6% | -47.4%
CNC(=O)O[C@H]1C(=O)O[C@@H]2C[C@H]3C(C)=C(O)C(=O)C[C@]3(C)[C@H]3[C@@H](O)[C@H](O)[C@@]4(C(=O)OC)OC[C@]32[C@@H]14 | 24.9% | 16.4% | 1.95% | 7.3% | 14.9% | 16.9%
COc1cc(C2C(C(C)=O)=C(C)Oc3cc4c(cc32)OCO4)cc(OC)c1O (stereo not given) | 21.1% | 2.5% | -0.25% | 4.15% | 10.1% | 35.5%
